# In the supplement of paper PMC12532568:
# Structures can show the parent of a compound that is named as a salt.
# Tested on: Danio rerio larvae Tg(actc1b:ZsGreen-LC3), 3 dpf
# Assay: LC3 puncta relative area vs vehicle, with NH4Cl (autophagic flux) (log2 fold change); higher = more autophagy
# Conditions: 10 µM; treatment time 16 h; NH4Cl: + 100 mM, 4 h
# Protocol: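 Transgenic Tg(actc1b:ZsGreen-map1lc3) zebrafish larvae (2 dpf) were treated for 16 h with Tocris library compounds at 10 µM (n = 12 larvae per compound). Skeletal-muscle LC3 puncta area relative to body area was measured by high-content confocal imaging before and after 4 h of 100 mM NH4Cl (autophagic flux), normalised to vehicle (DMSO), and reported as log2 fold change.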
row,SMILES,LC3 puncta (log2)
1,CC(C)[N+]1(C)[C@@H]2CC[C@H]1C[C@@H](OC(=O)C(CO)c1ccccc1)C2 (stereo not given in full) [Ipratropium bromide],0.284
2,O=[N+]([O-])c1cc2nc(O)c(O)nc2cc1[N+](=O)[O-],0.11
3,CNCCCCOc1ccccc1Cc1ccccc1 [Bifemelane],0.532
4,c1cc2c(cc1C1CCCCC1)c1c3n2CCNC3CCC1 (stereo not given) [Tetrindole mesylate],0.836
5,CC1=C(/C=C/C(C)=C/C=C/C(C)=C/C(=O)O)C(C)(C)CCC1 [Retinoic acid],1.64
6,CC(C)(C)NC[C@H](O)COc1nsnc1N1CCOCC1 [(S)-Timolol maleate],0.785
7,O=[N+]([O-])c1cccc2cn[nH]c12 [7-Nitroindazole],0.507
8,O=S(=O)(c1cccc2cnccc12)N1CCCNCC1 [Fasudil hydrochloride],0.726
9,CC(=O)N1CCN(C)CC1 [1-Acetyl-4-methylpiperazine hydrochloride],0.372
10,COc1cc2c(CCNC(C)=O)c[nH]c2cc1Cl [6-Chloromelatonin],0.198
11,NC(=O)CCCCn1ccc(NC(N)=NCC(F)(F)F)n1,0.72
12,c1ccc2sc(N3CCN(Cc4ccc5c(c4)OCO5)CC3)nc2c1 [2-[1-(4-Piperonyl)piperazinyl]benzothiazole],0.593
13,N[C@@H](C(=O)O)c1ccc(O)c(C(=O)O)c1 [(R)-3-Carboxy-4-hydroxyphenylglycine],0.421
14,C=C1C(=O)O[C@H]2[C@H]1CC/C(C)=C/CC[C@@]1(C)O[C@@H]21 [Parthenolide],0.46
15,O=C1CC2(CCCC2)CC(=O)N1CCCCNCC1COc2ccccc2O1 (stereo not given),-0.368
16,COc1ccccc1N1CCN(CC(O)COc2cccc3ccccc23)CC1 (stereo not given) [Naftopidil dihydrochloride],0.195
17,CN(C)CCCCSC(=N)N,0.383
18,CNC(=O)c1cc2c(cn1)[nH]c1ccccc12,0.446
19,CC(Cc1ccc(O)c(O)c1)(NN)C(=O)O [(S)-(-)-Carbidopa],0.219
20,Nc1cc(N2CCCCC2)nc(N)[n+]1[O-] [Minoxidil],0.501

row,SMILES,LC3 puncta (log2)
1,c1ccc2nc(C3=NCCN3)cnc2c1 [BU 239 hydrochloride],0.0532
2,"c1ccc(CN2CCC3(CCc4ccccc43)CC2)cc1 [L-693,403 maleate]",0.655
3,CCc1nc(N)nc(N)c1-c1ccc(Cl)cc1 [Pyrimethamine],0.578
4,CC(=O)N[C@@H](Cc1c[nH]c2ccccc12)C(=O)OCc1cc(C(F)(F)F)cc(C(F)(F)F)c1,0.108
5,N[C@H]1CCN(O)C1=O,0.023
6,CC(C)CC(NC(=O)OCC1c2ccccc2-c2ccccc21)C(=O)O (stereo not given),0.569
7,"COC(=O)/C=C/c1cc(O)ccc1O [Methyl 2,5-dihydroxycinnamate]",0.332
8,CCCC[C@@H](C=O)NC(=O)[C@H](CC(C)C)NC(=O)OCc1ccccc1 [Calpeptin],1.29
9,NC(=O)Nc1sc(-c2ccc(F)cc2)cc1C(N)=O,0.588
10,O=C(/C=C/c1ccc(O)c(O)c1)O[C@H](Cc1ccc(O)c(O)c1)C(=O)O [Rosmarinic acid],0.0251
11,COCCOC(=O)C1=C(C)NC(C)=C(C(=O)OC(C)C)C1c1cccc([N+](=O)[O-])c1 (stereo not given) [Nimodipine],0.885
12,CC(C)Oc1ccc2c(=O)c3cc(C(=O)O)ccc3oc2c1,0.814
13,NC(=O)c1cccc(N)c1 [3-Aminobenzamide],0.645
14,CCCCOc1cc(CC2CNC(=O)N2)ccc1OC (stereo not given),0.0673
15,O=C(OCCN1CCOCC1)C1(c2ccccc2)CCCCC1 [PRE-084 hydrochloride],0.339
16,NC(N)=Nc1ccc(Cl)cc1 [4-Chlorophenylguanidine hydrochloride],0.148
17,Cc1noc(NS(=O)(=O)c2ccc(N)cc2)c1C [Sulfisoxazole],0.483
18,C/N=C(/NC#N)NCCSCc1csc(NC(=N)N)n1 [Tiotidine],0.667
19,S=C(S)N1CCCC1 [Pyrrolidinedithiocarbamate ammonium],0.71
20,CCCCCCN(CCCCCC)C(=O)Cc1c(-c2ccc(Cl)cc2)[nH]c2ccc(Cl)cc12,0.58
